# Reference: the supplement of paper PMC11417369
# ± gives the standard deviation of the averaged measurements. The full ranking holds about 25,000 sequences; the median of “ln(normalized median fluorescence intensity)” is about 8.6, and the highest 2% start at about 10. This is one part of a sample in which the highest values are shown more often than they occur.
# Tested on: PfAP2-EXP AP2 domain (GST-tagged)
# Assay: gcPBM binding intensity (ln(normalized median fluorescence intensity)); higher = stronger DNA binding
# How it was run: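 Plasmodium falciparum DNA-binding domains carrying a GST tag were expressed in E. coli and applied for 1 h, at about 25 μg on average, to an Agilent 4 × 180k array. The array held primer-extended double-stranded 36-bp intergenic genomic probes together with negative controls, and binding took place in 1× PBS with 1% milk, 0.2 mg/ml BSA, 0.5% salmon testes DNA and 0.03% Triton X-100. An Alexa488 anti-GST antibody detected bound protein, and the array was scanned at 488 nm. Binding intensity is taken as the highest Masliner-normalised natural-log median intensity across replicate spots of either probe orientation.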
row,Sequence,gcPBM binding intensity (ln)
1,TATATATATATATATTGTACACATACATGTAGTTTT [XGTACX_site4848],10.2 ± 0.29
2,ATAATAATATTTCTATGTACTTATTTTATGTATTAG [XGTACX_site1747],8.51 ± 0.4
3,AAAAAAAAAATTGAAAGTACACAAATGGGGTATTAT [XGTACX_site3960],8.75 ± 0.35
4,AAAAATATATAAGAGAGTACATAAAATAAATTAATT [XGTACX_site1534],8.61 ± 0.41
5,AATATATGTTAAAATGGTACACAATTATTATATATT [XGTACX_site6407],8.46 ± 0.4
6,TATATATATATATATACACACACACTAATAAAAAAA [CACACA_site8426],10.2 ± 0.21
7,TTTTTTTTTTTGTTCACACATATACTTTTATTTTGG [CACACA_site4250],8.72 ± 0.47
8,TTTTTTTTTTTTTTATGTACATATATATATTTTATT [XGTACX_site6915],8.61 ± 0.6
9,TCCCATAATATTAGTAGTACTATTAATATTTTCAGG [XGTACX_site4925],8.33 ± 0.42
10,AAAAAAAAATTATTCACACATATATATATATATATA [CACACA_site5579],10.2 ± 0.33
11,TCCTTTTTTAAAAGTTGTACATTATTGTTATTTGTT [XGTACX_site4686],8.65 ± 0.3
12,AAAATTATATATTATAGTACATAAAATTTTGATATA [XGTACX_site994],8.39 ± 0.35
13,ATATATATATATATATGTACTAAATATTCATCCTTA [XGTACX_site6039],10.2 ± 0.3
14,TAATATTTATTCTATTGTACATAAAATATATATATA [XGTACX_site7132],9.225 ± 0.078
15,TTGAATAAATTGGAATAAATATAATAAAATAAGGAA [XGTACX_negctrl_site302],8.62 ± 0.38
16,AATGATTTTAAATGAACATAATTTATATTCATAACA [GTGCAC_negctrl_site256],8.04 ± 0.42
17,ATTGGACTATAAATAGGTACACATATATATATATAT [XGTACX_site7562],10.4 ± 0.33
18,CCACACTTAAAATACACACACACCAAAAAAAAAAAA [CACACA_site2709],8.43 ± 0.37
19,TATATATATATATATACACACATACAGATATATATT [CACACA_site4629],10.2 ± 0.36
20,AAATTTATAAAGAACACACACATATATATATATATA [CACACA_site48],10.2 ± 0.27
21,ATAAAAAAAGGACACACACACATATATTTATTTATA [CACACA_site7438],8.66 ± 0.52
22,TAAAAAATAAATATATGTACATATTTATTTTTTTTT [XGTACX_site850],8.21 ± 0.35
23,AAATATATTATAAATTGTACGTTTATATATATTATT [XGTACX_site5110],8.29 ± 0.37
24,AAACGATCTCGATGTTGTACACATTTATATAGAAAC [XGTACX_site4373],8.86 ± 0.4

row,Sequence,gcPBM binding intensity (ln)
1,GGATAATATATTAGAACACACATATAGATGTAAAAA [CACACA_site6229],8.57 ± 0.54
2,TTAGCAACTATTACTACACACATTTGTATTTAATTT [CACACA_site4961],8.49 ± 0.35
3,AATAAATAGATATATACACACATATATGTGTACATA [CACACA_site7476],8.37 ± 0.29
4,TAAAATTTAAGTTATACACACTTAAGTAACATCATC [CACACA_site6395],8.72 ± 0.37
5,TACATTCTAATAATTGCACACTGGTTATTAAAAGGA [CACACA_site1614],8.4 ± 0.29
6,AAATTATAATTAGGAACACACATATATATATATATA [CACACA_site3098],10.1 ± 0.33
7,ATATATATAATATATTGTACATATAATATATATATA [XGTACX_site4792],9.24 ± 0.042
8,TTTTTTTGCTCTTTTTATATATATATATATATATAT [GTGCAC_negctrl_site70],10.2 ± 0.46
9,TGTATATTTGTTGTTACACACATATATTTTTTTTTT [CACACA_site128],8.53 ± 0.3
10,ATATATATATATATATGTACATAATTAATAGCATAT [XGTACX_site1428],10.2 ± 0.36
11,AAAAATAAAAAAATGACACACATATATATATATATA [CACACA_site2307],10 ± 0.53
12,AACATATTTATATACACACACATATTTATATGAAAT [CACACA_site6268],8.39 ± 0.33
13,ATAAATAAATAAATACGTACATATATATATATATAT [XGTACX_site8838],9.98 ± 0.38
14,CCACTAATAAATATTACACACATATAGATTTATATT [CACACA_site7465],8.41 ± 0.44
15,AAAAAAAAAAAATTCACACACATATAAAAAATTAAG [CACACA_site728],8.39 ± 0.45
16,CCTAAAGTGTAAAATTCACACACATATATATATATA [CACACA_site8385],10.2 ± 0.44
17,ATGAAGAAGTGTAAATGTACATTTTATGTAGAACAA [XGTACX_site6925],8.93 ± 0.48
18,TATATATATATATGTTGTACATATTTAAATGTTTAT [XGTACX_site5437],10.2 ± 0.2
19,ATTAGCTACAAACAAAGGCTACCTATAGCAAGAGGG [GTGCAC_negctrl_site33],8.84 ± 0.39
20,TACATATATGATAAAAGTACATATAAATATACATAA [XGTACX_site3804],8.45 ± 0.33
21,TATGTAATGTTTACAACACACAAATTATAAATACAA [CACACA_site1771],8.38 ± 0.4
22,TATAAAGCAACTGAAACACACAAATTTTTTTTTTTT [CACACA_site3218],8.04 ± 0.46
23,AGAATAATAAAATGGGTGCAATAGTTTTTTTTTTTT [GTGCAC_site9823],8.59 ± 0.13
24,TAAATAAAATACAAATGTACATAAATAATAAATATA [XGTACX_site1813],8.76 ± 0.41

row,Sequence,gcPBM binding intensity (ln)
1,TTTTATTCCTATTTATTTATATTTTTGTCTTATATC [CACACA_negctrl_site125],8.8 ± 0.43
2,ACATACACATATACATGTACATATATATATATATAT [XGTACX_site5082],10.2 ± 0.2
3,TATATATATATATATACATGCATTTCTCATGTACAT [TGCATGCA_site621],10.2 ± 0.33
4,TACATACAGAAACACACACACACATATATATATATA [CACACA_site2919],10 ± 0.28
5,TTTGTAACTTCTTTCACACATATATATATATATATA [CACACA_site5603],10.3 ± 0.47
6,ATTTTGTATATATTTTGTACATATTTTGTATATATT [XGTACX_site885],8.68 ± 0.3
7,AAAAACTTAATATTCACACATATATATATATATATA [CACACA_site5240],10.2 ± 0.45
8,ATATATATATATTGTACACACATTTATGCATATATA [CACACA_site5738],9.97 ± 0.3
9,TATTTTTCCATTGGGGGTACATGTGTTATATTTATT [XGTACX_site5914],10.4 ± 0.76
10,GAAAAAAGAAATTAAACATGCATCTGCAAATTTAAA [TGCATGCA_site974],8.34 ± 0.42
11,TTATATCTTATAAAATGTACATAAAATATATAATAT [XGTACX_site7647],8.52 ± 0.26
12,CACAAGAAAGTTCACACACACACATATATATATATA [CACACA_site6009],10.2 ± 0.18
13,CCATTCAAATTTCGCACACACATACAAAAAAAAAAA [CACACA_site3093],8.59 ± 0.42
14,ATAAATATATATATCACACATATATAATTATATATA [CACACA_site4787],8.46 ± 0.3
15,TTTGAAATGATATATAAACACACATATATATATATA [CACACA_site9170],10.3 ± 0.4
16,TGATATTATATATATACACACATGTATGTATTTATA [CACACA_site4874],8.32 ± 0.42
17,ATGTTCTTTAAAACCACACACCCCCCAACCCCCCTC [CACACA_site2373],10.6 ± 0.13
18,ACAATTGAAGAAATACGTACATAAAGAAAAACTAGT [XGTACX_site820],9.16 ± 0.51
19,TAAGAAAATATTTATGTATGCATGTCCTAATATTTC [TGCATGCA_site295],8.44 ± 0.3
20,TTTAATCATATGTTATATAATAAGCCCCCCCCCCAA [CACACA_negctrl_site486],11 ± 0.12
21,TATATCTTAATATACACACACACATATATATATATA [CACACA_site4968],10 ± 0.35
22,ATTTAAAAAAAAAAAAAAAAAAAAAAAAAAAGAAAA [CACACA_negctrl_site722],8.01 ± 0.43
23,TATAAACGTATAATATGTACACACACATATATACAA [XGTACX_site1686],8.43 ± 0.32
24,ATATATATATATATATGTACATATGTTAATCTGCAT [XGTACX_site1068],10.2 ± 0.31

row,Sequence,gcPBM binding intensity (ln)
1,GACCATGTTAACAAAGCATGCATCTCTATATGTTTA [TGCATGCA_site358],8.87 ± 0.49
2,TTAAAACATATTTTGAATTAATATATTTTAATATTA [XGTACX_negctrl_site148],7.72 ± 0.39
3,CGTATGCAAGGAACCACACACACACCCATAAATGTA [CACACA_site749],8.51 ± 0.45
4,TATACCTATAGACACACACACATAAATAGATATATA [CACACA_site6748],8.83 ± 0.51
5,AAAAAAAAAAAAAAAAAAAAAAAAAAATATATATAT [CACACA_negctrl_site271],9.795 ± 0.049
6,TATAAAAAAAAATGTGGTACATATTTCCATTTTCCA [XGTACX_site4571],8.11 ± 0.23
7,AAAAAAAAAAAAAAATGTACATAAAAATGATATAAT [XGTACX_site4096],8.7 ± 0.55
8,TTTAATAAATAAATAAATAAAATATATTAAAAACCA [CACACA_negctrl_site80],8.38 ± 0.36
9,ATTTATATTTTTTAATGTACATTTATATGTATACAA [XGTACX_site4555],8.78 ± 0.41
10,TATATACATTTATGTACACACACATATATGTATATT [CACACA_site8971],8.59 ± 0.34
11,ATATATGGGGCGCAGGAAAAGAGTTTTGGAAATAAA [CACACA_negctrl_site1265],9.08 ± 0.49
12,TATTAATTAAACCATACACACATAATTTTTTTATAA [CACACA_site843],8.21 ± 0.43
13,AATGATACACATATATGTACATATATATATATATAT [XGTACX_site5391],10 ± 0.58
14,TTTTTTATTCCATAATATAATATGTTTTGAAATTTG [GTGCAC_negctrl_site440],8.27 ± 0.33
15,ACAAAATAAAACATCTGTACATATTATTATTATAAG [XGTACX_site4802],8.34 ± 0.35
16,AAGAAATAAATACATACACACATATATAAATAAATA [CACACA_site7559],8.68 ± 0.18
17,TACCTAAATAAATGGACACACACATATATATATATA [CACACA_site8407],10.1 ± 0.3
18,AATTTTTTATTAAACACACAAACATATATATATATA [CACACA_site1937],9.94 ± 0.35
19,TACAGATATAAACACACACACATATATATATATATA [CACACA_site4846],10.2 ± 0.48
20,ATATATATATATATAGTGCAAATAAAAAATAGACAA [GTGCAC_site9796],10.2 ± 0.3
21,TATATATATATAAAGGTGCATATCTTTACGTATGTC [GTGCAC_site9665],9.99 ± 0.11
22,CCAACATATATTATCACACACATATATATATATATA [CACACA_site2016],10.2 ± 0.22
23,ATAATATATGAAAGTGGTACACAAAGGAAAATAAAA [XGTACX_site333],9.14 ± 0.57
24,TGTTAATTTCATTTTCTACACACCTATCCTTTTTTT [CACACA_site8157],8.88 ± 0.47
